# Measured values as given in PubChem BioAssay (NCI).
# “And” between values parts separate entries of the source, which are not always exact repeats. Equal values may be shown once. Compounds without any hit were thinned out: in the full panel of roughly 83,000, 20% have a hit.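 How to read the values: 0–100, growth inhibition (40 = 60% inhibited); 0, no net growth; -100 to 0, cell death (-40 = 40% of starting cells died; -100 = all dead).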 The source made the active and inactive calls. How the source made its calls: active means growth percent below 10; inactive means the rest.
# System: MDA-MB-468 breast
# Test: NCI-60 one-dose screen, 48 h (100 = growth as untreated, 0 = no growth, -100 = all killed)
# Conditions: 10 µM unless noted
row,SMILES,growth
1,COc1ccc(OC)c(/C=C/[N+](=O)[O-])c1,-59.3% (active)
2,O=[P+](O)c1cccnc1,99.1% (inactive)
3,COc1cc(CNCCc2ccc(Cl)cc2)cc(OC)c1O,43.5% (inactive)
4,COc1ccc(N)cc1OC,109% (inactive)
5,C=CCc1cc2c(cc1OCC)OCO2,101% (inactive)
6,O=CN1N=C(c2ccc3c(c2)OCO3)CC1c1sc(N(CCCl)CCCl)nc1Cl (stereo not given),90.9% (inactive)
7,Cc1ccc(S(=O)(=O)C(Cl)(Cl)Cl)cc1,99.8% (inactive)
8,CC1(C)N=C(N)N=C(N)N1c1ccc(OCCCCNC(=O)Nc2cccc(S(=O)(=O)F)c2)c(Cl)c1,40.9% (inactive)
9,CCOC(=O)CCN(C)C1=Nc2ccc(Cl)cc2C(c2ccccc2)=[N+]([O-])C1,93.7% (inactive)
10,O=c1cc[nH]c(=O)o1,105% (inactive)
11,Cc1c2ccncc2c(C)c2c1[nH]c1ccccc12,-54.9% (active)
12,CN(C)C(=O)Oc1ccc(Br)cc1,98.6% (inactive)
13,O1[As]2O[As]3O[As]1O[As](O2)O3,-63.2% (active)
14,CNC(=O)Oc1cccc(C(F)(F)F)c1,110% (inactive)
15,CC[C@H](C)[C@H]1O[C@]2(C=C[C@@H]1C)C[C@@H]1C[C@@H](C/C=C(\C)[C@@H](O[C@H]3C[C@H](OC)[C@@H](O[C@H]4C[C@H](OC)[C@@H](NC)[C@H](C)O4)[C@H](C)O3)[C@@H](C)/C=C/C=C3\CO[C@@H]4[C@H](O)C(C)=C[C@@H](C(=O)O1)[C@]34O)O2,-68.8% (active)
16,O=C(O)C(Br)CBr (stereo not given),94.8% (inactive)
17,Oc1ccccc1C=NCCN=Cc1ccccc1O.[Fe],64.3% (inactive)
18,Nc1c(Br)cc2c3c(cccc13)-c1ccccc1-2,3.54% (active)
19,CC[CH2][Sn]([Cl])([Cl])[CH2]CC.Oc1ccccc1C=NCCN=Cc1ccccc1O,-59.7% (active) and -33.9% (active)
20,O=C1NC(=S)NC(=O)C1=Cc1ccccc1,117% (inactive)

row,SMILES,growth
1,CC(=O)Nc1ccc(C=C2C(=O)NC(=O)NC2=O)cc1,115% (inactive)
2,C/C(=C\c1ccc(Cl)c(Cl)c1)[N+](=O)[O-],-77.9% (active) and 93.8% (inactive)
3,CC[C@H](C)[C@@H]([C@@H](CC(=O)N1CCC[C@H]1[C@H](OC)[C@@H](C)C(=O)N[C@H](C)[C@@H](O)c1ccccc1)OC)N(C)C(=O)[C@@H](NC(=O)[C@@H](NC)C(C)C)C(C)C,37% (inactive)
4,Nc1ncnc2n[nH]nc12,51.6% (inactive)
5,COC(=O)[C@@H](C)C[C@H](Cc1ccccc1)NC(=O)c1nc([C@@H](C[C@H](C(C)C)N(C)C(=O)[C@@H](NC(=O)[C@H]2C[C@H](O)CCN2C)C(C)C)OC(C)=O)sc1C(C)C,-0.0807% (active)
6,C[C@@H]1C[C@@]2(C)[C@@H](CC[C@@H]3[C@@H]2CC[C@]2(C)C(=O)CC[C@@H]32)CC1=O,95.4% (inactive)
7,C=CC[Se]C(=O)c1ccccc1OC(C)=O,-16.6% (active)
8,CC(Oc1ccc(-c2ccccc2)cc1)C(=O)O (stereo not given),94.4% (inactive)
9,COc1ccc(NP2(=O)OCC(C)(N)CO2)cc1 (stereo not given),105% (inactive)
10,CCCCC1(CCC)C(=O)NC(=S)NC1=O,98.7% (inactive)
11,CN1C(=O)N[C@H]2[C@@H]3NC(=O)c4ccc(Br)n4[C@@H]3C[C@]21O,-50.6% (active)
12,Nc1c(Br)cc([N+](=O)[O-])cc1[N+](=O)[O-],95.5% (inactive)
13,CCCOC(=O)N[C@H]1CCc2c(Br)c(OC)c(OC)c(OC)c2-c2ccc(SC)c(=O)cc21,-14.2% (active)
14,C=CC(O)CN1CC1CC (stereo not given),105% (inactive)
15,COC[C@@H]1C[C@@]2(C)[C@@H](CC[C@@H]3[C@@H]2CC[C@@]2(C)[C@H]3CC[C@]2(C)O)CC1=O,99% (inactive)
16,CC(=O)N(C)C1=Nc2ccc(Cl)cc2C(c2ccccc2)=[N+]([O-])C1,111% (inactive)
17,COC(=O)[C@H]1[C@@H](O)[C@@]2(O)c3c(OC)cc(OC)cc3O[C@@]2(c2ccc(OC)cc2)[C@@H]1c1ccccc1,-16.5% (active)
18,Cc1cc(N(CCCl)CCCl)ccc1C=Nc1ccc2ccccc2c1,-9.8% (active)
19,Cc1ccc(N)cc1[As]=[As]c1cc(N)ccc1C (stereo not given),-92.9% (active)
20,CNC(=O)Oc1ccccc1-c1ccccc1,113% (inactive)
